# This is a sample that favours compounds with a hit; in the whole collection about 7.5% have one here.
# Rab9 promoter act = activates the Rab9 promoter. 320,000 compounds, 2.8% hits. Huh7 Rab9 promoter-luciferase reporter, luminescence, 24 h. Potency, µM (doses to about 9.22 µM), for the others: at the top dose activation, negative = inhibition, actives largely listed as activators; further: % of control where 0% means no effect; nearly all actives have a fitted effect of over 60% in size
#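 Promoter activation is measured as luciferase luminescence in Huh7 cells stably transfected with a Rab9 promoter–luciferase construct, following 24 h compound exposure at 37 °C and 10 min reagent incubation at ambient temperature.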
# SMN2 splice enh = increases expression of the SMN2 splice variant. 210,000 compounds, 2.8% hits. HEK293 SMN2-luciferase splicing reporter, luminescence, 30-36 h. Potency, µM (series often up to 46.1 µM), inactives show at the top dose activity change, positive = activation, actives largely listed as activators; further: % of control where 0% means no effect; nearly all actives have a fitted effect of over 55% in size
#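 qHTS luciferase splicing reporter: luminescence rises when SMN2 exon 7 is included in transfected HEK293 cells. Compound exposure lasted 30-36 h at 37C, with 4.5 mM final sodium butyrate as control, followed by a ONE-Glo read.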
# ELG1 genotox = induces genotoxicity in HEK293T cells with luciferase-tagged ELG1. HEK293T ELG1-luciferase reporter, luminescence, 16 h. Potency, µM (top dose mostly 46 µM), for the others: at the top dose activity change, positive = activation, hits mostly activators. 330,000 compounds, 1.3% hits. AID 504466; further: % of control where 0% means no effect; nearly all actives have a fitted effect of over 60% in size
#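 ELG1-luciferase HEK293T cells, 2,000/well; compound pinned in; 16 hr, 37 °C, 5% CO2; ONE-Glo, 30 min RT; luminescence on CCD imager.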
# FLuc modulator = firefly luciferase modulation, counter-screen for miR-21 project; purified FLuc, Km substrates, luminescence inhibition; Potency, µM (top dose mostly 57.5 µM), without a hit: top-dose activity change, negative = inhibition, hits mostly inhibitors; 360,000 compounds, 6.9% hits;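 further: plate controls were vehicle for no effect and reference inhibitor for full effect; nearly all actives have a fitted effect of over 55% in size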
# Target sequence (P08659 whole entry, looked up): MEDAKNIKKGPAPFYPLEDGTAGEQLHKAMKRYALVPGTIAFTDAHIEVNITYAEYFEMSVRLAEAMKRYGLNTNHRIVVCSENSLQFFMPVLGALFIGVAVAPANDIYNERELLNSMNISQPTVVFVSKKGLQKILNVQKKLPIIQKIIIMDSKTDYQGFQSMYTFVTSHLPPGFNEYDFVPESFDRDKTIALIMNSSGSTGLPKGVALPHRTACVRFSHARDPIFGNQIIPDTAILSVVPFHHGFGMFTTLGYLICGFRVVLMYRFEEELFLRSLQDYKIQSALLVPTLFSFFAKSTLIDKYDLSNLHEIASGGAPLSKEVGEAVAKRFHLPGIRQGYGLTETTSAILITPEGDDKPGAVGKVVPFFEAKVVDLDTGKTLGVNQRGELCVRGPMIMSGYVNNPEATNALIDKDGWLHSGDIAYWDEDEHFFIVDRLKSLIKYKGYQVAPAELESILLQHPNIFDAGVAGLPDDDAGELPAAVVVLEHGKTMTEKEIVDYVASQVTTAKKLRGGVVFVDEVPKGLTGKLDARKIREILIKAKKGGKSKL
#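 Biochemical qHTS of compounds, final roughly 60 µM downward over six points, against 10 nM purified firefly luciferase using Km concentrations of substrates (10 uM D-luciferin, 10 uM ATP) in Tris acetate pH 7.5 buffer; luminescence output.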
# Luc counter = blocks Kinase-Glo luciferase, a counter-screen artifact; Kinase-Glo luciferase, ATP luminescence, 8 min; Potency, µM (series often up to 38.3 µM), for inactives: at the highest dose activity change, negative = inhibition, hits mostly inhibitors; 200,000 compounds, 0.28% hits; further: on the % scale 0 is the no-effect control and ±100 the full control effect; nearly all actives have a fitted effect of over 60% in size
#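 Light output from Kinase-Glo luciferase with luciferin and 10 uM ATP in 50 mM imidazole pH 7.2, KCl, MgCl2, Tween 20, BSA; compound pin-delivered, 8-min ambient incubation, then luminescence read.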
# NPC1 promoter act = activates the NPC1 promoter | 320,000 compounds, 2.4% hits | Huh7 NPC1 promoter luciferase reporter, 24 h | Potency, µM (highest dose often 9.22 µM), inactives show top-dose activation, actives largely listed as activators; further: % of control where 0% means no effect; nearly all actives have a fitted effect of over 60% in size
#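 Luciferase expression driven by the NPC1 promoter was measured in stably transfected Huh7 cells after a 24 h compound incubation, using a luciferase reagent and a luminescence read.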
# * = called active by the depositor; ? = inconclusive; . = no result shown; [ ] = another dose, or the depositor's remark. The call rests on the fitted dose curve; in most records, active means well fitted curve in the direction sought with a large enough effect; inconclusive means small, poorly fitted or top-dose-only effect, or another doubt; inactive means no such curve, though single readings can be large; an effect the other way counts as inactive or inconclusive. Potency means the concentration at half of the fitted maximal effect.
SMILES,Rab9 promoter act,SMN2 splice enh,ELG1 genotox,FLuc modulator,Luc counter,NPC1 promoter act
C(=N\Nc1nc2ccccc2[nH]1)/c1ccncc1,?,-9.2%,?,?,-4.8%,?
CCOC(=O)C1=C(COC(=O)C2CC(=O)N(c3ccc(C)cc3)C2)NC(=O)NC1C (stereo not given),-2.5%,.,1.3%,-0.4%,.,-0.7%
COCCn1c(SCC(=O)c2cc(C)n(C)c2C)nc2ccccc2c1=O,24.4%,17.8%,0.5%,?,-1.1%,15.9%
CC(=O)/C=C/n1c(=S)oc2ccccc21,-41.4%,-9.6%[1.84 µM],-11.3%,5.36µM*,-6.1%,-36.2%
O=C(COC(=O)c1ccc(O)cc1O)Nc1ccc2c(c1)OCCO2,-1.6%,.,?,15.1µM*,.,-0.2%
CCC1=[N+](C)CCn2c(C)ccc21,-3.5%,-12.4%,-1.8%,0.7%,-3.4%,-3.7%
Cc1nc(NC(=O)/C=C/c2ccccc2)sc1C(=O)N1CCCCC1,-4.8%,1.1%,-2.9%,?,-1.8%,1.5%
COCc1cc(C)nc2sc(C(=O)Nc3ccccc3C)c(N)c12,1.0%,.,-2.3%,?,.,0.7%
O=C(O)c1ccc(/C=N/Nc2nc3ccccc3[nH]2)cc1,9.1%,.,-0.7%,?,.,12.9%
CC1CCc2sc(-c3n[nH]c(=S)o3)cc2C1 (stereo not given),?,10µM*,?,6.75µM*,2.8%,?
CC(=O)Nc1ccc(CCc2nc3ccccc3[nH]2)cc1,18.3%,.,7.3%,-7.1%,.,1.3%
Cc1ccc2nc(-c3sc4nc(C)cc(C)c4c3N)[nH]c2c1,?,2.51µM*,?,0.338µM*,-0.2%,20.6%
COc1ccc(C(=O)Nc2cccc(/C=C(\CCC(=O)O)c3nc4ccccc4s3)c2)cc1,?,.,0.5%,9.53µM*,.,3.16µM*
COCCN(C(=O)Cc1cccs1)c1nnc(-c2cccnc2)s1,15.9%,-18.8%,0.8%,-0.9%,-2.4%,-4.3%
O=C(O)Cn1c(COc2ccc(Cl)cc2)nc2ccccc21,1.8%,.,-0.3%,10.7µM*,.,-1.6%
C/C(=C\CNc1ncnc2c1ncn2[C@@H]1O[C@H](CO)[C@@H](O)[C@H]1O)CO,.,.,.,.,-1.2%[39.9 µM],.
O=C(OCC(=O)N1CCOCC1)c1ccccc1O,3.98µM*,.,?,23.9µM*,.,?
O=c1oc(-c2ccc([N+](=O)[O-])cc2)nc2ccc(O)cc12,?,-7.2%,-3.7%,15.1µM*,-16.2%,-3.7%
CC(C)(C)Nc1ncnc2c1cnn2-c1ccccc1,0.398µM*,2µM*,1.03µM*,1.51µM*,-0.6%,0.355µM*
COc1ccc(C(=O)/C=C/Sc2nc3ccccc3o2)cc1,-42.9%,.,9.3%,2.39µM*,.,-19.8%
O=C(CC(=O)Nc1ccccn1)Nc1ccccn1,-2.7%,-5.3%,0.3%,0.1%,11.3%,0.0%
COc1ccc(C(=O)N/N=C(\C)c2cccc(NC(=O)c3ccc(F)cc3)c2)c(OC)c1,29.7%,.,2.7%,4.26µM*,.,29.7%
O=C1Nc2ccc(Br)cc2C1(O)c1ccc(F)cc1 (stereo not given),-2.0%[1.84 µM],.,-3.6%,1.6%,.,-0.6%
O=C(OCC(=O)N1CCCC1)c1cccc(Br)c1,12.8%,.,?,-17.1%,.,17.0%
COc1ccc(CNC(=O)C2=CCN(S(=O)(=O)c3ccc(C)cc3)CC2)cc1,-1.8%,.,-5.3%,-1.6%,.,-6.3%
SMILES,Rab9 promoter act,SMN2 splice enh,ELG1 genotox,FLuc modulator,Luc counter,NPC1 promoter act
O=C(Nc1ccc(Br)cn1)c1cccc(S(=O)(=O)N2CCCC2)c1,.,.,-2.6%,.,.,.
O=C(COC(=O)CCCNC(=O)c1ccc(Cl)cc1)Nc1ccc(Br)cc1,0.2%,-0.4%,1.7%,3.38µM*,0.3%,-1.0%
O=C(COC(=O)c1ccccc1)c1ccc(Br)cc1,3.98µM*,8.4%,8.9%,0.536µM*,?,2.24µM*
Clc1ccc(-n2nnc(-c3cccnc3)n2)cc1Cl,3.16µM*,.,?,?,.,3.98µM*
O=C(Nc1nc2c(s1)CCCC2)c1ccc(Br)o1,1.26µM*,11.2µM*,11.6µM*,1.51µM*,-26.9%,2.24µM*
CC(=O)c1ccc(NC(=S)N2CCCCCC2)cc1,?,?,?,?,0.7%,16.8%
CCCCNc1c(CN)cnc2cc(Cl)ccc12,.,-15.9%[9.22 µM],.,.,-3.6%[7.66 µM],.
O=C(OCC(=O)c1c[nH]c2ccccc12)c1ccc(Br)o1,10.7%,.,5.5%,16.9µM*,-4.5%,3.6%
COc1ccc(/C=C/C(=O)c2ccc3c4c(cccc24)CC3)cc1,-3.6%,.,0.1%,15.1µM*,.,-1.1%
C[N+](C)(N)Cc1csc(-c2ccc(Cl)cc2)n1,.,-6.3%[9.22 µM],.,.,-7.9%[7.66 µM],.
CCCC(=O)Nc1ccc(NC(=O)c2ccco2)c(OC)c1,?,?,?,15.1µM*,3.6%,?
Cc1cc(C(=O)COC(=O)c2ccccc2O)c(C)n1Cc1cccs1,-39.6%,.,-10.8%,0.0849µM*,?,-23.0%
O=c1[nH]c2ccccc2cc1-c1nnn(-c2ccc(F)cc2)n1,2.51µM*,.,?,1.9µM*,.,3.55µM*
Cc1noc(C)c1NC(=O)Nc1ccc2c(c1)C(=O)N([C@H](C)CO)C[C@H](C)[C@H](CN(C)C)O2,.,.,-1.0%,.,.,.
Cc1ccc(C)c(N=Nc2nc3ccccc3n2C)c1,2µM*,?,?,0.953µM*,?,3.16µM*

# Source: PubChem BioAssay
